Compounds without any hit were thinned out: in the full panel of roughly 83,000, 20% have a hit.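 Results are percent growth after 48 hours of single-concentration exposure. 100 means growth as in untreated cells, lower positive values show inhibition; negative values down to -100 show cell death.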 Calls of active or inactive are those of the source. How the source made its calls: active means growth percent below 10; inactive means the rest.
tested on: SW-620 colon; test: NCI-60 one-dose screen, 48 h (100 = growth as untreated, 0 = no growth, -100 = all killed); settings: 10 µM unless noted

Structure (SMILES) | growth
COc1ccc(-n2c(SCc3n[nH]c(=S)o3)nc3ccc(Cl)cc3c2=O)cc1 | 97.8% (inactive)
CNC(=O)c1cc(Oc2ccc3nc(NC(=O)c4ccc(N5CCOCC5)c(C(F)(F)F)c4)sc3c2)ccn1 | 114% (inactive)
COc1ccc(/C=C(/C)c2ccc3ccc(OC)cc3[o+]2)c(O)c1 | 30.1% (inactive)
O=C1[C@H]2Cc3c([nH]c4ccccc34)[C@@H](c3ccc(Br)cc3)N2C(=O)CN1C1CCN(CC2CCCCC2)CC1 | -83.4% (active)
O=C(c1ccc(O)cc1)[C@@H]1CN[C@@]2(C(=O)Nc3ccccc32)[C@H]1c1ccc(F)cc1 | 105% (inactive)
COc1ccc(/C=C(\C#N)C(=O)N2c3ccccc3Sc3ccc(SC)cc32)cc1F | 95.2% (inactive)
CN1CCN(Cc2ccc(NC(=O)c3cncc(C#Cc4cnn5cccnc45)c3)cc2C(F)(F)F)CC1 | 0.2% (active)
CCOC(=O)c1c(NC(=O)c2ccccc2C(F)(F)F)sc2c1CCC(=O)C2 | 14.9% (inactive)
Nc1nc(-c2cccc([N+](=O)[O-])c2)c(N=Nc2ccccc2)s1 | 64.9% (inactive)
Cc1ccc(C(=O)NN2C(=O)/C(=C/C=C/c3ccco3)SC2=S)cc1 | 106% (inactive)
Cc1nc(-c2ccccc2O)ccc1C(=O)N=Nc1c(O)[nH]c2ccc(Br)cc12 | 95.9% (inactive)
NS(=O)(=O)c1ccc(-n2cc(-c3cccc(NC(=O)c4ccc(N5CCOCC5)c(C(F)(F)F)c4)c3)nn2)cc1 | 64.5% (inactive)
CCc1cccc(NC(=O)CNc2cc(S(=O)(=O)N(C)C)cc(C)c2C)c1 | 97.6% (inactive)
COc1ccc(-c2nc3cccc(O)c3c(=O)n2Cc2ccccc2)cc1COc1ccc(NC(C)=O)cc1 | 27.9% [3 µM] (inactive)
O=C(CN1CCN(c2cc(=O)n(-c3ccccc3)c3ccccc23)CC1)Nc1nc(-c2ccc(Cl)cc2)cs1 | 74.3% (inactive)
Cc1c(Cl)cccc1S(=O)(=O)Nc1ccc2c(c1)C(=O)N(C1CCC(=O)NC1=O)C2=O (stereo unspecified) | 44.8% (inactive)
C#CC(=O)N(c1ccc(OC)cc1OC)C(C(=O)NCC(=O)OCC)c1cccs1 (stereo unspecified) | 2.04% (active)
COc1ccccc1N1CCN(C2=CC(=O)C(C)=C(C)C2=O)CC1 | 105% (inactive)
COc1cc(/C=C2\C(=O)Nc3ccccc32)ccc1OCc1ccc(Cl)cc1 | 96.6% (inactive)

Structure (SMILES) | growth
Nc1ncc(-c2ccc3ncnc(N4CCc5cc(F)c(F)cc54)c3c2)cn1 | 54.4% (inactive)
COc1ccc(-c2nc(C(Cl)Cl)nc3cc(-c4ccccc4)nn23)cc1 | -23.9% (active)
Cc1cc(-c2ccc(Cl)cc2)n(Cc2nnc(SCC(=O)Nc3ccc(S(N)(=O)=O)cc3)n2-c2ccc([N+](=O)[O-])cc2)n1 | 84.5% (inactive)
CN1c2ccccc2Sc2cc(C=C(C#N)C#N)ccc21 | 90.9% (inactive)
CC(C)(C)c1ccc(-c2nnc(-c3nc4ccccc4nc3Cl)o2)cc1 | 66.2% (inactive)
O=C(Cn1cc[n+](CC(=O)c2ccc(-c3ccccc3)cc2)c1)Nc1cccc2cccnc12 | 85% (inactive)
N#Cc1cccc(/C(N)=N/C(N)=N/c2nc3ccccc3s2)c1 | 22.9% (inactive)
COc1ccccc1-n1cc(C#N)c(N)c1C(=O)c1ccc(Cl)cc1 | 40.8% (inactive)
N=c1c2cc(-c3ccccc3)oc2ncn1/N=C/c1ccc(Br)cc1 | 31% (inactive)
CC1(COc2ccc3ncc(C#Cc4cncc(C(=O)Nc5cccc(C(F)(F)F)c5)c4)n3n2)COC1 | 69% (inactive)
Cc1cc(C(NC(=O)CCCCCNc2cccc3c2C(=O)N(C2CCC(=O)NC2=O)C3=O)c2ccc3c(c2)OC(F)(F)O3)c(O)c2ncccc12 (stereo unspecified) | 40.2% (inactive)
N#Cc1c(NC(=O)c2cccc(C(F)(F)F)c2F)sc2c1CCC(=O)C2 | 0.65% (active)
O=C(CN1CCN(c2cc(=O)n(-c3ccccc3)c3ccccc23)CC1)Nc1nc(-c2ccccc2)cs1 | 68.6% (inactive)
CN(C)CCCOc1ccc2c(c1)CN(C(=O)c1cc(C(=O)N3Cc4cccc(F)c4C3)ccc1O)C2 | 105% (inactive)
O=C(CSc1nnc(-c2ccc(Cl)cc2)n1-c1ccccc1)Nc1ccc(Br)cc1 | 37.9% (inactive)
CC1(C)CC[C@]23CC[C@]4(C)[C@H](CC[C@@H]5[C@@]6(C)CCCN(CO)C(C)(C)[C@@H]6CC[C@]54C)[C@H]2[C@H]1OC3 | 9.58% (active)
COc1ccc(CCN2C(=O)CSC2=S)cc1 | 61.3% (inactive)
CCn1c(SCC(=O)Nc2cccc(C(=O)/C=C/c3ccc(C)cc3)c2)nc2ccccc2c1=O | 51.4% (inactive)
O=C1[C@@H]2Cc3c([nH]c4ccccc34)[C@H](c3c(Cl)cccc3Cl)N2C(=O)CN1C1CCN(CC2CCCCC2)CC1 | 10.2% (inactive)

tested on: MCF7 breast; test: as above; settings: 10 µM unless noted

Structure (SMILES) | growth
COc1ccc(-n2c(SCc3n[nH]c(=S)o3)nc3ccc(Cl)cc3c2=O)cc1 | 90.6% (inactive)
CNC(=O)c1cc(Oc2ccc3nc(NC(=O)c4ccc(N5CCOCC5)c(C(F)(F)F)c4)sc3c2)ccn1 | 70% (inactive)
COc1ccc(/C=C(/C)c2ccc3ccc(OC)cc3[o+]2)c(O)c1 | 30.7% (inactive)
O=C1[C@H]2Cc3c([nH]c4ccccc34)[C@@H](c3ccc(Br)cc3)N2C(=O)CN1C1CCN(CC2CCCCC2)CC1 | -99.1% (active)
O=C(c1ccc(O)cc1)[C@@H]1CN[C@@]2(C(=O)Nc3ccccc32)[C@H]1c1ccc(F)cc1 | 99% (inactive)
COc1ccc(/C=C(\C#N)C(=O)N2c3ccccc3Sc3ccc(SC)cc32)cc1F | 95.9% (inactive)
CN1CCN(Cc2ccc(NC(=O)c3cncc(C#Cc4cnn5cccnc45)c3)cc2C(F)(F)F)CC1 | -2.5% (active)
CCOC(=O)c1c(NC(=O)c2ccccc2C(F)(F)F)sc2c1CCC(=O)C2 | 78.5% (inactive)
Nc1nc(-c2cccc([N+](=O)[O-])c2)c(N=Nc2ccccc2)s1 | 51.9% (inactive)
Cc1ccc(C(=O)NN2C(=O)/C(=C/C=C/c3ccco3)SC2=S)cc1 | 82% (inactive)
Cc1nc(-c2ccccc2O)ccc1C(=O)N=Nc1c(O)[nH]c2ccc(Br)cc12 | 91% (inactive)
NS(=O)(=O)c1ccc(-n2cc(-c3cccc(NC(=O)c4ccc(N5CCOCC5)c(C(F)(F)F)c4)c3)nn2)cc1 | 36.9% (inactive)
CCc1cccc(NC(=O)CNc2cc(S(=O)(=O)N(C)C)cc(C)c2C)c1 | 91.7% (inactive)
COc1ccc(-c2nc3cccc(O)c3c(=O)n2Cc2ccccc2)cc1COc1ccc(NC(C)=O)cc1 | 37.1% [3 µM] (inactive)
O=C(CN1CCN(c2cc(=O)n(-c3ccccc3)c3ccccc23)CC1)Nc1nc(-c2ccc(Cl)cc2)cs1 | 20.1% (inactive)
Cc1c(Cl)cccc1S(=O)(=O)Nc1ccc2c(c1)C(=O)N(C1CCC(=O)NC1=O)C2=O (stereo unspecified) | 88.2% (inactive)
C#CC(=O)N(c1ccc(OC)cc1OC)C(C(=O)NCC(=O)OCC)c1cccs1 (stereo unspecified) | 49.1% (inactive)
COc1ccccc1N1CCN(C2=CC(=O)C(C)=C(C)C2=O)CC1 | 83.5% (inactive)
COc1cc(/C=C2\C(=O)Nc3ccccc32)ccc1OCc1ccc(Cl)cc1 | 69.5% (inactive)

Structure (SMILES) | growth
Nc1ncc(-c2ccc3ncnc(N4CCc5cc(F)c(F)cc54)c3c2)cn1 | 14.4% (inactive)
COc1ccc(-c2nc(C(Cl)Cl)nc3cc(-c4ccccc4)nn23)cc1 | 29.3% (inactive)
Cc1cc(-c2ccc(Cl)cc2)n(Cc2nnc(SCC(=O)Nc3ccc(S(N)(=O)=O)cc3)n2-c2ccc([N+](=O)[O-])cc2)n1 | 58% (inactive)
CN1c2ccccc2Sc2cc(C=C(C#N)C#N)ccc21 | 54.6% (inactive)
CC(C)(C)c1ccc(-c2nnc(-c3nc4ccccc4nc3Cl)o2)cc1 | -65.9% (active)
O=C(Cn1cc[n+](CC(=O)c2ccc(-c3ccccc3)cc2)c1)Nc1cccc2cccnc12 | 51.4% (inactive)
N#Cc1cccc(/C(N)=N/C(N)=N/c2nc3ccccc3s2)c1 | 23.1% (inactive)
COc1ccccc1-n1cc(C#N)c(N)c1C(=O)c1ccc(Cl)cc1 | 32.3% (inactive)
N=c1c2cc(-c3ccccc3)oc2ncn1/N=C/c1ccc(Br)cc1 | 65.6% (inactive)
CC1(COc2ccc3ncc(C#Cc4cncc(C(=O)Nc5cccc(C(F)(F)F)c5)c4)n3n2)COC1 | 62.8% (inactive)
Cc1cc(C(NC(=O)CCCCCNc2cccc3c2C(=O)N(C2CCC(=O)NC2=O)C3=O)c2ccc3c(c2)OC(F)(F)O3)c(O)c2ncccc12 (stereo unspecified) | 29.5% (inactive)
N#Cc1c(NC(=O)c2cccc(C(F)(F)F)c2F)sc2c1CCC(=O)C2 | 2.17% (active)
O=C(CN1CCN(c2cc(=O)n(-c3ccccc3)c3ccccc23)CC1)Nc1nc(-c2ccccc2)cs1 | 27.6% (inactive)
CN(C)CCCOc1ccc2c(c1)CN(C(=O)c1cc(C(=O)N3Cc4cccc(F)c4C3)ccc1O)C2 | 83.2% (inactive)
O=C(CSc1nnc(-c2ccc(Cl)cc2)n1-c1ccccc1)Nc1ccc(Br)cc1 | 38.6% (inactive)
CC1(C)CC[C@]23CC[C@]4(C)[C@H](CC[C@@H]5[C@@]6(C)CCCN(CO)C(C)(C)[C@@H]6CC[C@]54C)[C@H]2[C@H]1OC3 | 17.1% (inactive)
COc1ccc(CCN2C(=O)CSC2=S)cc1 | 24.2% (inactive)
CCn1c(SCC(=O)Nc2cccc(C(=O)/C=C/c3ccc(C)cc3)c2)nc2ccccc2c1=O | 19.7% (inactive)
O=C1[C@@H]2Cc3c([nH]c4ccccc34)[C@H](c3c(Cl)cccc3Cl)N2C(=O)CN1C1CCN(CC2CCCCC2)CC1 | 18.4% (inactive)
